# Experimental data reported in PubChem BioAssay (EPA / NIEHS).
# Results filed as inconclusive are left out. Active and inactive are the calls of the source. Rule for the calls, unless noted: active = hit-call score of the fitted dose curve at least 0.9, where 1 is the maximum; inactive = score below 0.9.
# Assays:
# [1] = tested on: SRY-box transcription factor 17 (SOX17) Protein Expression, Deisenroth Lab, SOX17 (gene 64321); test: CCTE_Deisenroth_DEVTOX-GLR_legacy_Sox17: (Legacy) CCTE's DevTox GLR-Endo Assay Evaluation of SRY-box transcription factor 17 (SOX17) Protein Expression, Deisenroth Lab (AID 2284341); settings: actives raise or lower the signal
# Outline: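 Percent SOX17-positive cells, scored by high-content imaging as mean intensity exceeding pluripotent-control median by 5x BMAD, divided by cell count. Human RUES2-GLR endoderm differentiation, 48 h, two exposures 24 h apart, 1 nM–200 uM; DMSO-referenced bidirectional fitting.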
# [2] = tested on: SRY-box transcription factor 2 (SOX2) Protein Expression, Deisenroth Lab, SOX2 (gene 6657); test: CCTE_Deisenroth_DEVTOX-GLR_legacy_Sox2: (Legacy) CCTE's DevTox GLR-Endo Assay Evaluation of SRY-box transcription factor 2 (SOX2) Protein Expression, Deisenroth Lab (AID 2284346)
# Outline: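 RUES2-GLR human pluripotent cells seeded 24 h, then differentiated 48 h in defined media with two chemical doses 24 h apart (10-point, 1 nM–200 uM). Fixed, nuclear-stained, imaged; % Sox2+ cells (>5x BMAD over endoderm control median), DMSO-subtracted, fitted upward.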
# [3] = Tanguay_ZF_120hpf_MO24: Oregon State University Tanguay Lab 24 Hour Post-fertilization zebrafish Assay for Mortality (AID 2284389)
# Outline: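 Dechorionated wild-type zebrafish embryos, 1 per well, statically exposed from 6 hpf at 28C, 0.64% DMSO final. Mortality scored as binary present/absent at 24 hpf by brightfield microscopy, relative to DMSO.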
# [4] = Tanguay_ZF_120hpf_DP24: Oregon State University Tanguay Lab 24 Hour Post-fertilization zebrafish Assay for Delayed Development (AID 2284390)
# Outline: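 Dechorionated 5D wild-type zebrafish embryos exposed statically from 6 hpf, one per well, 0.64% DMSO final, 28 C, sealed and dark. Developmental progression scored at 24 hpf by brightfield as binary present/absent; dead embryos excluded.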
# [5] = Tanguay_ZF_120hpf_CRAN: Oregon State University Tanguay Lab 120 Hour Post-fertilization zebrafish Assay for Craniofacial Malformation (AID 2284397)
# Outline: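 Dechorionated Tropical 5D wild-type zebrafish embryos, one per well, were statically exposed from 6 to 120 hpf at 28C in 0.64% DMSO, with 5uM trimethyltin chloride as positive control. Craniofacial malformation was scored present/absent by brightfield microscopy, relative to DMSO.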
# [6] = Tanguay_ZF_120hpf_AXIS: Oregon State University Tanguay Lab 120 Hour Post-fertilization zebrafish Assay for Axial Malformation (AID 2284398)
# Outline: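 Dechorionated 5D wild-type zebrafish embryos exposed statically, one per well, from 6 to 120 hpf at 28C, 0.64% DMSO. Axial malformation scored as present/absent by brightfield microscopy at 120 hpf; dead embryos not scored.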
# [7] = tested on: SERPINA7 (gene 6906); test: CCTE_GLTED_hTBG: CCTE's human Thyroxine-binding Globulin (TBG) Inhibition Assay, Great Lakes Toxicology and Ecology Division (GLTED) Lab (AID 2284343; active = hit-call score of the fitted dose curve at least 0.9, where 1 is the maximum;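 note: active chemicals lower fluorescence versus DMSO baseline by displacing probe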)
# Outline: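 hTBG + test chem, 2 h; ANSA probe displacement; fluorescence readout ex380/em475; DMSO = neg ctrl/baseline; cell-free.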
# [8] = CCTE_Mundy_HCI_iCellGluta_NOG_NeuronCount: CCTE's Neurite Outgrowth Assay in iCellGluta cells for Neuron Count, Mundy Lab (AID 2284340; active = hit-call score of the fitted dose curve at least 0.9, where 1 is the maximum;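 note: cells fixed about 48 h after compound addition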)
# Outline: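 Neuron count read by automated high-content imaging of Hoechst 33342 and betaIII-tubulin/Alexa Fluor-488 labelling in human iPSC glutamatergic neurons. Activity fitted relative to DMSO.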
# [9] = CCTE_Mundy_HCI_iCellGluta_NOG_NeuriteCount: CCTE's Neurite Outgrowth Assay in iCellGluta cells for Neurite Count, Mundy Lab (AID 2284342; active = hit-call score of the fitted dose curve at least 0.9, where 1 is the maximum;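 note: chemical exposure about 48 hours starting 2 hours after plating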)
# [10] = VALA_TUBIPS_Agonist_CellCount: Viability Assessment in the VALA Sciences human iPS-derived Endothelial Tubule Formation (TUBIPS) Agonism Assay (AID 2284338; active = hit-call score of the fitted dose curve at least 0.9, where 1 is the maximum)
smiles,measurement,setting,value
CN(C)CCOC(c1ccccc1)c1ccccc1,AC50,[1],58.1 µM (active)
same,AC50,[2],100 µM (active)
O=C(O)CCC(F)(F)C(F)(F)C(F)(F)C(F)(F)C(F)(F)F,outcome,[3],inactive
same,outcome,[4],inactive
same,outcome,[5],inactive
same,outcome,[6],inactive
CCCCc1ccc2ccccc2c1S(=O)(=O)O,AC50,[7],22 µM (active)
C=CC(=O)OCCC(F)(F)C(F)(F)C(F)(F)C(F)(F)C(F)(F)C(F)(F)C(F)(F)C(F)(F)F,outcome,[8],inactive
same,outcome,[9],inactive
same,outcome,[3],inactive
same,outcome,[4],inactive
same,outcome,[5],inactive
same,outcome,[6],inactive
CCCCc1oc2ccccc2c1C(=O)c1cc(I)c(OCCN(CC)CC)c(I)c1,AC50,[1],20.8 µM (active)
same,AC50,[2],29.9 µM (active)
O=C1NS(=O)(=O)c2ccccc21,outcome,[1],inactive
same,outcome,[2],inactive
O=C(CC(=O)C(F)(F)C(F)(F)C(F)(F)F)c1cccs1,outcome,[9],inactive
same,AC50,[7],14.1 µM (active)
same,outcome,[3],inactive
same,outcome,[4],inactive
same,outcome,[5],inactive
same,outcome,[6],inactive
CN(CCO)S(=O)(=O)C(F)(F)C(F)(F)C(F)(F)C(F)(F)C(F)(F)C(F)(F)C(F)(F)C(F)(F)F,outcome,[3],inactive
same,outcome,[4],inactive
same,AC50,[5],29.5 µM (active)
same,AC50,[6],29.6 µM (active)
O=P(O)(O)CCC(F)(F)C(F)(F)C(F)(F)C(F)(F)C(F)(F)C(F)(F)F,outcome,[8],inactive
same,outcome,[9],inactive
same,outcome,[3],inactive
same,outcome,[4],inactive
same,outcome,[5],inactive
same,outcome,[6],inactive
Cc1cc(Cc2cc(C)cc(C(C)(C)C)c2O)c(O)c(C(C)(C)C)c1,AC50,[7],2.6 µM (active)
CC(=O)Nc1ccc(O)cc1,outcome,[1],inactive
same,outcome,[2],inactive
O=C(c1ccccc1)c1ccccc1,AC50,[7],40.2 µM (active)
CCCCCCCCCCCCOC(=O)c1cc(O)c(O)c(O)c1,AC50,[7],4.45 µM (active)
CN(Cc1cnc2nc(N)nc(N)c2n1)c1ccc(C(=O)N[C@@H](CCC(=O)O)C(=O)O)cc1,outcome,[1],inactive
same,AC50,[2],0.0109 µM (active)
Cc1[nH]nc2c1N=C(c1ccccc1Cl)c1cc([N+](=O)[O-])ccc1N2,AC50,[7],0.482 µM (active)
O=C(CCCN1CCC(O)(c2ccc(Cl)cc2)CC1)c1ccc(F)cc1,outcome,[10],inactive
COc1cc([N+](=O)[O-])ccc1N,AC50,[7],37 µM (active)
O=P(O)(O)CCC(F)(F)C(F)(F)C(F)(F)C(F)(F)C(F)(F)C(F)(F)C(F)(F)C(F)(F)F,outcome,[9],inactive
same,AC50,[7],95.6 µM (active)
same,outcome,[3],inactive
same,outcome,[4],inactive
same,outcome,[5],inactive
same,outcome,[6],inactive
CCCCCCCCCC=CCC1CC(=O)OC1=O (stereo not drawn),AC50,[7],60.7 µM (active)
O=C(O)C(F)(F)OC(F)(F)C(F)(F)OC(F)(F)C(F)(F)OC(F)(F)C(F)(F)C(F)(F)C(F)(F)F,AC50,[7],20.8 µM (active)
same,outcome,[3],inactive
same,outcome,[4],inactive
same,outcome,[5],inactive
same,outcome,[6],inactive
OCC(F)(F)C(F)(F)C(F)(F)C(F)(F)C(F)(F)C(F)(F)C(F)(F)C(F)(F)C(F)(F)C(F)(F)C(F)(F)F,AC50,[8],1.55 µM (active)
same,outcome,[9],inactive
same,outcome,[3],inactive
same,outcome,[4],inactive
same,outcome,[5],inactive
same,outcome,[6],inactive
CC(C)c1c(C(=O)Nc2ccccc2)c(-c2ccccc2)c(-c2ccc(F)cc2)n1CC[C@@H](O)C[C@@H](O)CC(=O)O,AC50,[8],10.1 µM (active)
same,AC50,[9],0.094 µM (active)
